# Screens from PubChem.
# Rango-impB inh: inhibitors of Rango-importin beta complex formation | Potency, µM (doses to about 92.2 µM) | actives 0.031% (n = 340,000) | Rango CFP/YFP FRET sensor + importin beta, 45 min | Q14974; calls by dose curve; further: nearly all actives have a fitted effect of over 15% in size
#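 Inhibition scored from the CFP 486 nm/YFP 530 nm FRET ratio 45 min after adding 0.125 microM importin beta to 50 nM Rango biosensor preincubated 5 min with compound (room temperature, PBS with DTT, Tween-20, BSA). No-importin wells as positive control.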
# Nrf2 activator: Nrf2 pathway activation. AID 624171. actives 0.31% (n = 410,000). AREc32 ARE-luciferase reporter (MCF7-derived line), luminescence, 24 h. Potency, µM (titrated, usually from 46.1 µM), actives largely listed as activators; further: nearly all actives have a fitted effect of over 65% in size
#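 Steps: seed AREc32_Fluc cells (1000/well, 5% FBS OPTI-MEM); incubate overnight at 37 deg C; add 23 nL compound; incubate 24 hr; add Steady-Glo; hold 30 min RT; read luminescence.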
# A549 tox: kills or reduces viability of A549 cells in Nrf2 counter-screen. actives 0.16% (n = 390,000). Potency, µM (titrated, usually from 46 µM), hits mostly inhibitors. A549 ARE-Fluc cells, CellTiter-Fluor viability, 18-24 h. AID 504648
#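 Cytotoxicity counterscreen: CellTiter-Fluor fluorescence was measured in A549 ARE_Fluc cells after 18-24 h of compound exposure in a concentration series. The subsequent BugLite luminescent read reports ARE-luciferase activity.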
# Rango release inh: prevents RanGTP from dissociating the Rango-importin beta complex. Potency, µM (doses to about 46.1 µM). Biochemical FRET Rango-importin beta, RanGTP-induced dissociation. O95149+P62826. actives 0.071% (n = 340,000); calls by dose curve; further: nearly all actives have a fitted effect of over 45% in size
#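 Two FRET readings bracket the reaction: one 5 min after compound meets Rango–importin beta, another 45 min after RanGTP-RCC1 (0.6 uM Ran, 0.2 uM RCC1, 2 mM GTP) is added. Only the second defines inhibition.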
# Nrf2 block: inhibitors of Nrf2 signaling. A549 ARE-Fluc reporter, luciferase luminescence, 18-24 h. Potency, µM (titrated, usually from 46 µM), hits mostly inhibitors. actives 2.1% (n = 360,000); further: nearly all actives have a fitted effect of over 60% in size
#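 Nrf2 activity is the BugLite luminescence, read 15 min after reagent at room temperature, following CellTiter-Fluor cytotoxicity readout (30 min, 37C). Compound titrations were applied for 18-24 h to 5000 A549 ARE_Fluc cells/well in 5% FBS OPTI-MEM.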
# Hits are given with their value; – = inactive; ? = inconclusive; · = no result given; ! = not active in a repeat; [ ] = remark or other dose. Shown are actives, neighbours in structure and some others; about 2.3% of the full set was active somewhere. Unless noted, the call rests on the fitted dose curve; in most records, active means well fitted curve in the direction sought with a large enough effect; inconclusive means small, poorly fitted or top-dose-only effect, or another doubt; inactive means no such curve, though single readings can be large; an effect the other way counts as inactive or inconclusive.
SMILES,Rango-impB inh,Nrf2 activator,A549 tox,Rango release inh,Nrf2 block
O=C(Nc1cccc(S(=O)(=O)c2cccc(NC(=O)C3CC3)c2)c1)C1CC1,–,–,–,–,8.2µM
O=C(OCC(=O)N1CCc2ccccc21)[C@@H]1CC(O)CN1S(=O)(=O)c1ccc(Cl)cc1 (some centres undefined),–,–,–,–,–
CCCc1cc(C(=O)Nc2ccc(C(=O)c3ccccc3)cc2)n(C)n1,–,–,?,–,21µM
O=C1CCc2cc(Cl)c(S(=O)(=O)Nc3ccc(Cl)c(Cl)c3)cc2N1,·,·,–,·,–
CCOCCn1c(CN2CCN(c3ccc(F)cc3)CC2)nc2c1c(=O)n(C)c(=O)n2C,–,–,–,–,?
C=C(C)CN=c1scc(C)n1/N=C/c1ccco1,–,13µM,–,–,–
CC(=O)c1sc(-c2ccc(F)cc2)cc1NS(=O)(=O)c1ccc(C)cc1,–,–,–,–,–
C=C(C)CSc1nc2c(c(=O)[nH]c(=O)n2C)n1Cc1ccccc1,–,–,–,–,5.8µM
Cc1ccc(S(=O)(=O)N2[C@@H](c3ccc(Br)cc3)C(C(=O)O)=CC[C@H]2c2ccc(Cl)c(Cl)c2)cc1,–,–,–,–,26µM
COC(=O)CCC(=O)OC1(C)C(=O)C2=CN(C3CCCC3)C(c3ccc(OC)cc3)=CC2=C(Br)C1=O (centres undefined),?,–,–,9.2µM,–
C=CCN(Cc1ccc(OC)c(OC)c1)C(=O)c1cc2cc(F)ccc2[nH]1,–,–,?,–,23µM
O=C(Nc1ccncc1)Nc1cccc(C(F)(F)F)c1,–,–,–,–,?
COc1ccc(OC)c(NC(=O)C(C)Oc2ccc(Br)cc2)c1 (centres undefined),–,–,–,–,–
CN(Cc1ccc(OC(F)F)cc1)C(=O)C1CCN(S(=O)(=O)c2ccc3c(c2)OCCO3)CC1,–,–,–,–,23.1µM
CC(C)c1ccc(NC2CCCN(C(=O)c3n[nH]c4c3CCC4)C2)cc1 (centres undefined),–,–,–,–,10.3µM
C#CC(=O)N(c1cc(OC)ccc1OC)C(C(=O)NC1CCCC1)c1cccs1 (centres undefined),–,?,?,–,10µM
CC(C)C(=O)NNC(=O)c1cc2sccc2s1,–,–,–,–,–
Nc1ccc2c(c1)Cc1c(F)cccc1-2,–,10µM,–,–,?
CCCCNc1nc2c(c(=O)n(C)c(=O)n2C)n1CCC,–,–,–,–,–
CCC1CN(C(=O)NCc2ccc(C)cc2)c2cc(C)ccc2O1 (centres undefined),–,–,?,–,20.6µM!
Cc1ccc(N2CCN(S(=O)(=O)c3ccc(Cl)s3)CC2C)cc1 (centres undefined),–,–,–,–,13µM
N#Cc1nc(N2CCCC2)nc(N(c2ccccc2)c2ccccc2)n1,·,·,–,·,–
COC(=O)c1cc(-c2ccccc2)sc1N,–,15.8µM,–,?,?
CCCCNC(=O)CCn1c(=O)c2cccn2c2cccnc21,·,–,–,·,?
COc1ccccc1Cc1c(-c2cccc(Cl)c2)nc2ccc(C)cn12,·,–,·,·,·
SMILES,Rango-impB inh,Nrf2 activator,A549 tox,Rango release inh,Nrf2 block
Cc1cccc(C(=O)OCC(=O)c2c(N)n(CC(C)C)c(=O)n(C)c2=O)c1O,–,–,–,–,18µM
c1ccc2c(c1)Nc1ccncc1S2,–,–,–,–,29µM
CCc1cc(C(=O)N(CCCOC)c2c(N)n(Cc3ccccc3)c(=O)[nH]c2=O)sc1C,–,–,–,–,–
COc1cccc(-c2csc(N3CCN(C(=S)NCC(C)C)CC3)n2)c1,–,–,–,–,18µM
CCOc1ccc(S(=O)(=O)N2CCN(C(=O)CCOc3ccccc3C)CC2)cc1,–,–,–,–,16µM
Cc1ccc2c(C)nc(N/C(N)=N/S(=O)(=O)c3ccccc3)nc2c1,–,–,–,–,–
CC(C)CN1CCC(=O)N(C(CSc2ccc(Br)cc2)Cc2ccccc2)CC1 (centres undefined),·,·,–,·,–
CCN(C(=O)CSc1cc(-c2ccccc2)c2ccc(OC)cc2n1)C1CCS(=O)(=O)C1 (centres undefined),–,–,?,–,23µM
O=C(c1cc(COc2ccc3ncccc3c2)on1)N1CCC[C@H]1CO,–,–,–,–,9.2µM
CCOc1cccc(/C=C(/C#N)c2nc3ccccc3[nH]2)c1OCC(=O)O,?,–,–,–,–
N#CCSc1nccc(/C=C/c2ccccc2)n1,–,11µM,–,–,?
O=S(=O)(c1ccc(Cl)cc1)N1CCN(C(=S)Nc2ccccc2F)CC1,–,–,–,–,–
CCOc1ccc(N(C)S(=O)(=O)c2ccc(C)c(C(=O)NCc3ccccc3OC)c2)cc1,–,–,–,–,23µM
COc1ccc(Oc2c(Cl)cnn(-c3ccc(F)cc3)c2=O)cc1,–,?,–,–,·
CSc1cccc(NC(=O)C2CCN(S(=O)(=O)c3ccc(F)cc3)CC2)c1,–,–,–,–,15µM
O=S(=O)(Nc1cccc2ccccc12)c1cccc2ccccc12,·,·,–,·,18.4µM
COC(=O)c1cccc(NC(=O)Nc2ccc(Cl)cc2)c1,–,–,–,–,–
COc1cccc(C2c3c(ncn(-c4ccccc4C(C)(C)C)c3=N)Oc3ccc4ccccc4c32)c1 (centres undefined),·,·,–,·,–
C[C@@H]1C(=O)N(c2ccccc2)[C@@H]1c1ccncc1,–,–,–,–,–
COc1cc(C(=O)Nc2cc(C)ccc2OCc2cc(=O)n3c(C)csc3n2)cc(OC)c1OC,·,–,–,·,·
COc1cnc(-c2ccccn2)nc1N(C)C,–,–[9.22 µM],?,–,8.2µM
CCOc1ccc(NC(=O)Cn2c(=O)cc(C)c3c(C)nn(C)c32)cc1,·,–,–,·,13µM
Cc1nc([N+](=O)[O-])c(Br)n1Cc1ccc(Cl)c(Cl)c1,–,–,?,–,16.4µM
COCc1nnc(NC(=O)C2CC(=O)N(c3ccc(C)c(Cl)c3)C2)s1 (centres undefined),–,–,–,–,–
O=c1c2ccccc2nc2n1-c1ccccc1CCC2,–,–,–,–,–
O=S(=O)(c1ccc(F)c(F)c1)N1CCN(CCc2ccccc2)CC1,–,–,–,–,23µM
Cc1ccc(NC(=O)C2CCN(S(=O)(=O)c3ccc4c(c3)CCCC(=O)N4)CC2)cc1N(C)C,–,–,–,–,?
